Reference: PubChem BioAssay AID1460 (National Center for Advancing Translational Sciences (NCATS), 2008)
About 5,800 (2.1%) of roughly 270,000 compounds were called active. Roughly 16% stayed inconclusive and do not appear here. Calls come from the whole dose curve; as a rule, active = well fitted inhibition curve with a large enough effect; inconclusive = small, poorly fitted or top-dose-only effect; inactive = flat fitted curve, though single readings scatter. This excerpt belongs to a sample that is enriched for actives. A structure can be active in one record and inactive in another.

Target: Microtubule-associated protein tau (Homo sapiens) (UniProt P10636)
Sequence (P10636 561-689 P618L limits assumed): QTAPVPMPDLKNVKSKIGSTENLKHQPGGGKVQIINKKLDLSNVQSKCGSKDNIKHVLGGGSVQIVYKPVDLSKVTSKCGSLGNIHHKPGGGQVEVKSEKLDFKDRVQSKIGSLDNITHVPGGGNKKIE
Assay: qHTS for Inhibitors of Tau Fibril Formation, Thioflavin T Binding; note: nearly all actives have a fitted effect of over 55% in size
Details: recombinant tau K18 P301L (four-repeat tau fragment), heparin-induced fibrillization, ThT fluorescence; series mostly up to 57.4 µM; activity, negative = inhibition: at the top concentration
From the text: NIH Molecular Libraries Probe Production Network [MLPCN]
NIH Chemical Genomics Center [NCGC]
Assay Provider: Carlo Ballatore, University of Pennsylvania
The microtubule-associated protein tau is an abundant protein in the axons of neurons that stabilizes microtubules. With its ability to modulate microtubule dynamics, tau contributes directly or indirectly, to key structural and regulatory cellular functions. Particularly important is the influence tau exerts on axonal transport, which allows signaling molecules, trophic factors and other essential cellular constituents to travel along the axons. Under pathological conditions, tau becomes sequestered into insoluble aggregates called neurofibrillary tangles. This phenomenon is believed to have pathological consequences by promoting axonal transport deficits that ultimately lead to synaptic dysfunction and neuronal loss. To identify inhibitors of tau aggregation, a heparin-induced tau fibril formation assay was used that employed a recombinantly expressed fragment of tau, K18 (Q242-E372), bearing a P301L mutation (Gustke et al. 1994; Hong et al. 1998). This assay monitors tau fibrillization by Thioflavin T (ThT) fluorescence.
Gustke, N., B. Trinczek, et al. (1994). "Domains of tau protein and interactions with microtubules." Biochemistry 33(32): 9511-22.
Hong, M., V. Zhukareva, et al. (1998).
Li, W. and V. M. Lee (2006).
von Bergen, M., S. Barghorn, et al. (2001). "Mutations of tau protein in frontotemporal dementia promote aggregation of paired helical filaments by enhancing local beta-structure." J Biol Chem 276(51): 48165-74.
NCGC Assay Protocol Summary:
For screening, 2 uL/well human K18 P301L (15 uM unlabeled and 0.24 uM Alexa 594-labeled tau, final concentrations) in reagent buffer (100 mM sodium acetate pH 7) was dispensed into black solid 1536-well plates (Grenier) using a solenoid-based dispenser. Following transfer of 23 nL compound or DMSO vehicle by a pin tool, 2 uL/well heparin (20 uM final concentration) in reagent buffer was added and the plate centrifuged 15 s at 1000 RPM. Plates were incubated 6 hr at 37 C and then 1 uL/well ThT (30 uM final concentration) was added. After a 1 hr ambient incubation, the plates were read by an Envision (Perkin Elmer) to monitor ThT fluorescence (450/8 nm excitation and 510/23 nm emission).
Keywords: NIH Roadmap, MLPCN, MLI, MLSMR, NCGC, qHTS, tau, tauopathies, Alzheimer's disease, fibril, neurodegeneration, aggregation
% is set by controls: 0 for no effect and ±100 for the full control effect; potency is the fitted concentration of half-maximal effect.

Potency, active:
COc1ccc(-c2cc(C3CCN(c4ncccc4[N+](=O)[O-])CC3)[nH]n2)cc1 8.91 µM, C(=N\Nc1ccc2ccccc2n1)/c1ccc2c(c1)OCO2 10 µM, COc1cccc(C(=O)Nc2nnc(S(=O)(=O)N3CCOCC3)s2)c1 3.16 µM, CC1(OC(=O)CCc2ccccc2)C(=O)C=C2C=C(c3ccc(C#N)cc3)N(CCc3ccccn3)C=C2C1=O (configuration not stated) 28.2 µM, Nc1ccc(N=Nc2ccccc2Cl)c(N)n1 2 µM, O=C1C(Cl)=C(N2CCOCC2)C(=O)N1c1ccccc1 12.6 µM, CCCCCCC(=O)Nc1nc(C)c(-c2csc(Nc3cccc(OC)c3)n2)s1 7.94 µM, COc1cc(/C=N/Nc2nc3ccccc3s2)ccc1O 5.62 µM, Oc1ccc(-c2csc(Nc3cccnc3)n2)cc1 15.8 µM, C/C(CC1CC(C)(C)OC1=O)=N/Nc1nc(-c2ccccc2)cs1 (configuration not stated) 25.1 µM, Oc1cc(O)c2c(c1)OC(c1ccc(O)c(O)c1)C(O)C2 (configuration not stated) 14.1 µM, CS(=O)(=O)c1ccc2c(c1)SC1=NC(=O)/C(=C/c3ccco3)C(=N)N12 7.08 µM

activity, negative = inhibition, inactive:
O=C(COC(=O)Cc1ccc(F)cc1)Nc1cc(S(=O)(=O)N2CCOCC2)ccc1N1CCCC1 3.5%, Cc1cc(-c2n[nH]c(=S)n2/N=C/c2ccco2)n[nH]1 -14.8%, COc1cc(OC)nc(NC(=O)CCl)n1 4.78%, COc1ccc2oc(=O)c(C(=O)O)cc2c1 -0.466%, Cc1ccc(Nc2ccc3cc(S(=O)(=O)N4CCCCC4)ccc3n2)cc1F 1.9%, O=C(CCc1cn(Cc2ccc(F)cc2)c2ccccc12)NC1CCCCC1 -4.41%, COc1ccc(CNC(=O)C(C)n2nc(C)c3c(C)n(-c4ccccc4)nc3c2=O)c(OC)c1 (configuration not stated) 13.1%, O=C(Cn1ncn2nc(-c3cccs3)cc2c1=O)NCc1cccc(Br)c1 -5.56%, COc1ccc(C(=O)Nc2onc3c2CCCC3)cc1 -16.8%, COc1ccc(Cn2c(C(=O)O)c(CNCc3cccc(OC)c3)c3ccc(C)cc32)cc1 4.58%, CCN1C(=O)/C(=C\N2CCN(c3ccccc3)CC2)SC1=S -10.5%, COc1cccc2c1cc1c(=O)n(CC(=O)N3CCN(c4cccc(Cl)c4)CC3)nc(C)n12 2.8%, Cc1ccc(N(C)C(=O)C2CCN(S(=O)(=O)c3ccc4c(c3)CCCN4C(=O)C3CCC3)CC2)cc1 -6.98%, Cc1cc(C)cc(NS(=O)(=O)c2cc3c(cc2C)NC(=O)CO3)c1 -8.97%, CC1(OC(=O)CCc2ccccc2)C(=O)C=C2C=C(c3ccc(C#N)cc3)N(CCc3ccccn3)C=C2C1=O (configuration not stated) 5.29% [at 11.5 µM], CCCCC1=CC2=CC(=O)C(C)(OC(=O)CC)C(=O)C2=CN1CCCOC(C)C (configuration not stated) 0.166% [at 11.5 µM], Cc1ccc(-c2nc(Cn3c(=O)cc(-c4ccccc4)c4c(C)nn(C)c43)c(C)o2)cc1 3.96%, CC1(C)CC(CC(=O)O)C(=O)O1 (configuration not stated) -2.28%, CCCC(=O)Nc1ccc(C(=O)NCCCn2ccnc2)cc1 -11.2%, COc1ccccc1-c1nc(SC)n[nH]1 3.07%, CCOC(=O)C1=NOC(Cn2cc(C(C)=O)c(=O)[nH]c2=O)C1 (configuration not stated) 0.727%, O=C(CSc1nnc(Nc2ccccc2)s1)Nc1cccnc1Cl -18.4%, COc1ccc(NS(=O)(=O)c2cc(NC(=O)/C=C/c3cc(OC)c(OC)c(OC)c3)ccc2N2CCCCC2)cc1 -3.88%, CN1CCN(c2ccc(S(=O)(=O)Nc3ccccc3)cc2[N+](=O)[O-])CC1 -11.2%, CCn1c2ccccc2c2nnc(N3CCN(c4cc(C)ccc4C)CC3)nc21 -1.08%, CC(C)Oc1ccc(NC(=O)c2cc3ccccc3o2)cc1 -14.6%, COC(OC)c1ccnc(SCc2ccccc2Cl)n1 -5.31%, O=C(NC(=S)Nc1ccc(S(=O)(=O)N2CCOCC2)cc1)c1ccccc1[N+](=O)[O-] -0.152%, Fc1cc(F)c2nc(Nc3nc4c(F)cccc4s3)sc2c1 4.52%, COc1ccccc1OCC(=O)Nc1nnc2n1CCS2 -8.04%, COc1ccc(NC(=O)CCNS(=O)(=O)c2ccc3c(c2)CCCC(=O)N3)cc1Cl -6.94%, CCOC(=O)CCCNC(=O)COC(=O)/C=C/c1ccc2c(c1)OCO2 4.19%, Cc1c(C=O)n(C)n(-c2ccccc2)c1=O 0.926%, O=C(c1ccc(Cl)c([N+](=O)[O-])c1)N1CCN(c2ccccc2)CC1 4.34%, O=C(CCS(=O)(=O)c1ccccc1)N(Cc1cccnc1)c1nc2c(F)cccc2s1 -5.97%, Cc1csc2nc(COC(=O)c3ccc(NC(=O)COc4ccccc4F)cc3)cc(=O)n12 -5.4%, O=C(NCc1ccccc1)c1ccc2c(c1)nc1n2CCCCC1 -5.97%, COc1ccc(CN2C(=O)CC(Cc3ccc(C)cc3)C2=O)cc1OC (configuration not stated) -2.42%, COc1ccc(-c2nc(SCC(=O)N3CCCCC3C)n[nH]2)cc1 (configuration not stated) -11.1%, CC(=O)N1CCCc2cc(S(=O)(=O)Nc3ccc(Cl)cc3F)ccc21 -5.83%, Cc1ccccc1CNC(=O)C1CCCN(S(=O)(=O)N(C)c2ccc(F)cc2)C1 (configuration not stated) -7.18%, COc1ccc(-c2csc(NC(=O)COC(=O)c3ccc(Br)o3)n2)cc1 -9.91%, COc1ccc(C(=O)CSc2c(C(C)C)cnc3c2c(=O)n(C)c(=O)n3C)cc1 -12.6%, NS(=O)(=O)c1ccc(NC(=O)COC(=O)c2c3c(nc4ccccc24)/C(=C\c2ccc4c(c2)OCO4)CCC3)cc1 -5.39%, COc1ccc(-c2csc(NC(=O)c3ccc(N4C(=O)CCC4=O)cc3)n2)cc1OC -10.6%, COc1ccc(Cc2nc3ccc(C(=O)NCc4ccccc4C)cc3o2)cc1 -12.9%, O=C(N/N=C/c1ccc2c(c1)OCO2)c1ccc(Cn2cc([N+](=O)[O-])cn2)o1 -0.161%, COc1ccccc1CNc1ccc(-c2nc(-c3ccccc3C)no2)cc1[N+](=O)[O-] 13.3%, O=C(NCC(c1cccnc1)N1CCc2ccccc21)c1cccc(C(F)(F)F)c1 (configuration not stated) -1.15%, O=C(NC(=S)Nc1ccc(S(=O)(=O)Nc2ncccn2)cc1)c1cccc(Br)c1 1.91%
